Kir21 inh: inhibitors of mouse Kir2.1 inward-rectifier potassium channel. HEK293-Kir2.1, FluxOR thallium flux fluorescence; stronger effect = lower value. Inward rectifier potassium channel 2 (Mus musculus), P35561. B-score at 10 µM. hit rate 0.85% among 310,000;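 active means fluorescence ratio B-score at or below minus 3 SD of library scores, with starting-brightness B-score within 2 SD, cut at about -4.2 in these data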;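 further: channel flux triggered by added potassium and thallium sulfate stimulus; B-score of peak minus minimum fluorescence over baseline after thallium stimulus; more negative B-score means stronger Kir2.1 block with less thallium influx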
Target sequence (P35561 whole entry, looked up): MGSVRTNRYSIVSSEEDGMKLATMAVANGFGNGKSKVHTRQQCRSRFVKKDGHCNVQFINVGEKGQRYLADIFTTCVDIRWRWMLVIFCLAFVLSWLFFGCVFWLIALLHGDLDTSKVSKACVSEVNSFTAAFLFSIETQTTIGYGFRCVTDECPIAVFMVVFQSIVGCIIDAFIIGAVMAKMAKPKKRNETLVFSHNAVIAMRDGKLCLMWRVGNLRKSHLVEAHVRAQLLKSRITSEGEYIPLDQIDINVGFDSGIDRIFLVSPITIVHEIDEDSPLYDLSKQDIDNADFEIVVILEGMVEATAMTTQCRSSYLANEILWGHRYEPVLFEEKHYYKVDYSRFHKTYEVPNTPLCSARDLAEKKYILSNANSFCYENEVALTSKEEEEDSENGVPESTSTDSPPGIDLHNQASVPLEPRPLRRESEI
KCNK9 inh: KCNK9 potassium channel inhibitors, primary screen, HEK293 cells, thallium flux. hit rate 1.2% among 310,000. AID 488922, 2010. FluxOR thallium flux fluorescence; stronger effect = lower value. B-score at 10 µM. Potassium channel subfamily K member 9 (Homo sapiens), Q9NPC2;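 active means ratio B-score over 3 SD below the library mean, with starting fluorescence within 5 SD of its mean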;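 further: negative B-score means less thallium flux so channel inhibition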
TMEM16A act: TMEM16A chloride channel activators or potentiators, primary screen, cell-based, HTS. Anoctamin-1 (Mus musculus), Q8BHY3. hit rate 0.3% among 340,000. HEK293 TMEM16A/YFP-H148Q/I152L, iodide quench fluorescence; stronger effect = lower value. B-score at 10 µM;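 active means fluorescence-ratio B-score plate-corrected deviation score at least 3 library SD below zero, with starting fluorescence score within 5 deviations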;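 further: channel opened by trigger with iodide after compound preincubation; score built on the fluorescence ratio of max minus min over baseline; more negative score means more quench and so TMEM16A activation or potentiation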
TMEM16A inh: TMEM16A chloride channel inhibitors, primary screen, cell-based, HTS. Anoctamin-1 (Mus musculus), Q8BHY3. HEK293 TMEM16A/YFP iodide influx fluorescence, ionomycin. normalized B-score (activity score, 25-100; higher = stronger inhibition) at 10 µM. hit rate 1.2% among 310,000;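 active means ratio plate-corrected score three or more library SD toward inhibition, starting fluorescence score within five deviations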;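 further: score derived from kinetic fluorescence span divided by baseline fluorescence per well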
KCNK3 inh: human KCNK3 channel inhibitors, primary screen, CHO cells, FluxOR thallium flux, B-score | AID 602410, 2012 | hit rate 0.84% among 340,000 | FluxOR fluorescence; stronger effect = lower value | B-score at 10 µM | Potassium channel subfamily K member 3 (Homo sapiens), O14649;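 active means B-score under library mean minus 4 SD, starting fluorescence ratio at most library mean plus 5 SD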;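 further: more negative B-score means stronger inhibition of thallium flux through KCNK3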
TMEM16A reconf: TMEM16A chloride channel inhibitors, confirmation, cell-based, re-confirmation; shares compounds with TMEM16A inh; HEK293 TMEM16A/YFP-H148Q, iodide quench fluorescence; ionomycin added to raise cell calcium; inhibition, % at 10 µM; hit rate 39% among 2,300; AID 652189, 2013;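 active means mean duplicate percent inhibition, scaled so buffer wells are 0 and the reference blocker 100, over three buffer SD above buffer mean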
TMEM16A Ca cntr: calcium mobilization in TMEM16A/YFP HEK293 cells, confirmation, counter-screen for TMEM16A inhibitor project; shares compounds with TMEM16A inh; Fluo4 calcium mobilization; calcium response (% of ionomycin), % at 10 µM; hit rate 2% among 2,300;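 active means duplicate-averaged calcium signal over 20% of the ionomycin maximum, relative to buffer baseline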;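 further: each well's signal is peak minus trough fluorescence divided by its pre-addition baseline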
YFP-HEK293 quench: iodide YFP quench changes in parental YFP-HEK293, counter-screen for TMEM16A inhibitor project, cell-based. shares compounds with TMEM16A inh. ionomycin. YFP ratio F(max-min)/F0 at 10 µM. 2,300 tested, under 10 active. AID 652233, 2013;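 active means yellow fluorescent protein signal ratio exceeding the buffer control mean by over 5 SD of those controls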;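 further: ratio is mean of duplicate wells from kinetic YFP trace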
ClC-1 inh: ClC-1 chloride channel inhibition, selectivity assay for TMEM16A inhibitor project, cell-based, voltage-dependent ClC-1; shares compounds with TMEM16A inh; CHO ClC-1-YFP, iodide influx fluorescence quench; iodide control reads 0, buffer control 100; ratio percent, % at 10 µM; 2,300 tested, under 10 active; AID 652236, 2013;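 active means duplicate-mean ratio percent above the mean of iodide-only control wells, which defines zero, plus 5 of their SD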;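 further: higher percent means stronger block of ClC-1 iodide influx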
Each line names hits and unclear results; the compound was inactive in the other large screens (follow-up assays come after a bar, where shown). The list is not random: actives were taken first. Their share in the collection is about 3.5%.

Cc1ccc(C)c(NC(=O)CSc2nnc(C3CCCCC3)o2)c1	none
Cc1cc(C(=O)COc2ccccc2Cl)c(C)n1-c1ccc2c(c1)OCO2	none
C1CCC(NC2=NCCC2)CC1	TMEM16A inh 100 | TMEM16A reconf inactive | TMEM16A Ca cntr inactive | YFP-HEK293 quench inactive | ClC-1 inh inactive
Cc1ccc(S(=O)(=O)N2CCN(C(=O)C(C)Cn3nc(C)c(C)c3C)CC2)cc1 (stereo not drawn)	none
Cn1ncc(Cl)c1C(=O)N1CCN(c2ccccc2)CC1	none
O=C(O)c1cc([N+](=O)[O-])ccc1N1CCCCC1	none
CC(=O)Nc1ccc2nc(C3CC3)n(Cc3ccc(Cl)cc3)c(=O)c2c1	none
Cc1cccc(/N=C/c2sc3ccccc3c2O)n1	none | TMEM16A reconf inactive | TMEM16A Ca cntr inactive | YFP-HEK293 quench inactive | ClC-1 inh inactive
Cc1nn(C)c(=O)c(N)c1-c1cc(-c2ccc(Cl)c(Cl)c2)n[nH]1	none
COc1ccc(CCC(=O)O)cc1OC	none
CCc1nc(SCC(=O)c2cccs2)c2oc3ccccc3c2n1	TMEM16A inh 100 | TMEM16A reconf inactive | TMEM16A Ca cntr inactive | YFP-HEK293 quench inactive | ClC-1 inh inactive
CC(C)COc1ccc(C2NC(=O)NC2=O)cc1 (stereo not drawn)	TMEM16A inh 100 | TMEM16A reconf inactive | TMEM16A Ca cntr inactive | YFP-HEK293 quench inactive | ClC-1 inh inactive
O=C(Cn1cnc2ccccc21)Nc1ccc(SC(F)F)cc1	TMEM16A inh 25 | TMEM16A reconf 20% | TMEM16A Ca cntr inactive | YFP-HEK293 quench inactive | ClC-1 inh inactive
Cc1ccc(NC(=O)CNc2ccc(Cl)c(Cl)c2)cc1S(=O)(=O)N(C)C	TMEM16A inh 100 | TMEM16A reconf 28.5% | TMEM16A Ca cntr inactive | YFP-HEK293 quench inactive | ClC-1 inh inactive
O=C(CNS(=O)(=O)c1ccc(Br)s1)N1CCC(N2CCCCC2)CC1	none
OC1(c2ccc(OC(F)F)cc2)CSC(=Nc2cccnc2)N1C1CC1 (stereo not drawn)	TMEM16A inh 100 | TMEM16A reconf 20.0% | TMEM16A Ca cntr inactive | YFP-HEK293 quench inactive | ClC-1 inh inactive
CCOC(=O)Nc1ccc2c(c1)N(C(=O)CCN(C)C)c1ccccc1CC2	none
CCn1c(SCC(=O)Nc2ccc(OCc3ccccc3)cc2)nnc1-c1ccco1	none
Cc1ccc(S(=O)(=O)c2nnn(-c3cccc(F)c3)c2N)cc1	none
CCC(Sc1ccc2nnc(-c3ccc(OC)c(OC)c3)n2n1)C(=O)O (stereo not drawn)	TMEM16A inh 100 | TMEM16A reconf inactive | TMEM16A Ca cntr inactive | YFP-HEK293 quench inactive | ClC-1 inh inactive
Fc1ccc(NC(=S)Nc2ccccc2OC(F)F)cc1Cl	TMEM16A inh 100 | TMEM16A reconf 63% | TMEM16A Ca cntr inactive | YFP-HEK293 quench inactive | ClC-1 inh inactive
COc1ccc(-c2noc(CCC(=O)N3CCN(c4cc(C)ccc4C)CC3)n2)cc1	TMEM16A inh 100 | TMEM16A reconf inactive | TMEM16A Ca cntr inactive | YFP-HEK293 quench inactive | ClC-1 inh inactive
CCOC(=O)C1=C(C)NC2=C(C(=O)C(C(=O)OC)C(C)C2)C1c1ccc(OC)c(O)c1 (stereo not drawn)	TMEM16A inh 25 | TMEM16A reconf inactive | TMEM16A Ca cntr inactive | YFP-HEK293 quench inactive | ClC-1 inh inactive
COc1ccc(C)cc1NC(=O)CSc1nnc(-c2ccc(Br)cc2)o1	TMEM16A inh 100 | TMEM16A reconf inactive | TMEM16A Ca cntr inactive | YFP-HEK293 quench inactive | ClC-1 inh inactive
CCC(CC)n1c(C)cc(=O)n1C(CC)CC	none (no result: Kir21 inh, KCNK9 inh, TMEM16A inh)
COc1cc2ccccc2cc1C(=O)OCC(=O)N(CC(C)C)c1c(N)n(Cc2ccccc2)c(=O)[nH]c1=O	none
O=C(CCc1ccc(S(=O)(=O)N2CCOCC2)cc1)Oc1ccccc1	TMEM16A inh 25 | TMEM16A reconf inactive | TMEM16A Ca cntr inactive | YFP-HEK293 quench inactive | ClC-1 inh inactive
FC(F)(F)c1cccc(Cn2c3[n+](c4ccc(C(F)(F)F)cc42)CCCCC3)c1	none
Fc1ccc(NC(=S)Nc2cccnc2)cc1Cl	TMEM16A inh 25 | TMEM16A reconf inactive | TMEM16A Ca cntr inactive | YFP-HEK293 quench inactive | ClC-1 inh inactive
CSc1ccc(CN(C)C(=O)c2ccc(S(=O)(=O)Nc3ccccc3)cc2)cc1	TMEM16A inh 25 | TMEM16A reconf inactive | TMEM16A Ca cntr inactive | YFP-HEK293 quench inactive | ClC-1 inh inactive
CCS(=O)(=O)N1CCC(C(=O)Nc2ccc3c(c2)CCC3)CC1	none
CCOC(=O)Cc1csc(NC(=O)COc2ccc3ccccc3c2)n1	none
O=C(Nc1cccc([N+](=O)[O-])c1)c1ccc2snnc2c1	none
O=C(Nc1ccc(N2CCOCC2)cc1)c1ccncc1	none
C[C@H]1[C@H](C)CC[C@]2(C(=O)O)CC[C@]3(C)C(=CC[C@@H]4[C@@]5(C)CC[C@H](O)C(C)(C)[C@@H]5CC[C@]43C)[C@H]12	none (no result: Kir21 inh)
CCN(CC)CCCOc1ccc(Cl)c(Cl)c1	TMEM16A inh 100 | TMEM16A reconf inactive | TMEM16A Ca cntr inactive | YFP-HEK293 quench inactive | ClC-1 inh inactive
Cc1ccc(CNC(=O)Cn2c(=O)c3sccc3n(Cc3ccc([N+](=O)[O-])cc3)c2=O)cc1	none
CC1(C)NC(=O)N(CCC(=O)Nc2cc(C(F)(F)F)ccc2Cl)C1=O	none (no result: Kir21 inh, KCNK9 inh, TMEM16A inh)
O=C(NN=Cc1cc(Cl)ccc1[N+](=O)[O-])c1ccco1	none (no result: Kir21 inh, KCNK9 inh, TMEM16A inh)
COc1ccc(CCNc2nc(-c3ccc(O)cc3)cs2)cc1OC	Kir21 inh -4.6, TMEM16A inh 100 | TMEM16A reconf 30% | TMEM16A Ca cntr inactive | YFP-HEK293 quench inactive | ClC-1 inh inactive
Cc1cc(Br)c(NC(=O)COC(=O)C2CCCCC2)c(Br)c1	none (no result: Kir21 inh, KCNK9 inh, TMEM16A inh)
COCCn1c(C)cc(C(=O)CSc2ncn[nH]2)c1C	TMEM16A inh 100 | TMEM16A reconf inactive | TMEM16A Ca cntr inactive | YFP-HEK293 quench inactive | ClC-1 inh inactive
Cc1cc(C)c(C#N)c(Nc2cccc(C)c2C)n1	none

Screens as filed in PubChem BioAssay.
